Measurements: PubChem BioAssay AID1403 (National Center for Advancing Translational Sciences (NCATS), 2008)
Records with an inconclusive call do not appear. Values without a mark were called inactive. Calls come from the whole dose curve; as a rule, active = well fitted curve in the direction sought with a large enough effect in the signal ratio; inconclusive = small, poorly fitted or top-dose-only effect, or a change in a side signal; inactive = no such curve, though single readings can be large or run the other way; the % refers to the signal ratio.

Molecular target: Follicle-stimulating hormone receptor (Homo sapiens) (UniProt P23945)
Experiment: Counterscreen for Agonists of Thyroid Stimulating Hormone Receptor: HTRF Activity in a Follicle Stimulating Hormone Receptor Cell Line
Details: HEK293-FSHR cells, 30 min; series mostly up to 91.7 µM; activation (cAMP increase): at the top concentration
Text: NIH Chemical Genomics Center [NCGC] NIH Molecular Libraries Screening Centers Network [MLSCN] MLSCN Grant: 1 X01 MH080680-01 PI Name: Dr. Marvin Gershengorn, NIH NCGC Assay Overview: Confirmation of Thyroid Stimulating Hormone Receptor Agonists TSH is an alpha/beta heterodimeric glycoprotein hormone secreted from the anterior pituitary gland which belongs to the glycoprotein hormone family. The actions of TSH are mediated by a seven-transmembrane receptor, which upon TSH binding couples preferentially to the G-alpha (s) protein (Gs), resulting in activation of adenylate cyclase and increase in cyclic adenosine 3', 5' monophosphate (cAMP). The TSH receptor (THSR) is mainly expressed in thyroid follicular cells and regulates their growth and function. Recombinant TSH is used to activate TSHR in patients with thyroid cancer receiving thyroid hormone suppression therapy and to screen for residual tumor after surgery, but it is expensive and must be administered intramuscularly. An orally active small molecule TSHR agonist would serve as an invaluable research tool for studying TSHR pharmacology and physiology, and would have multiple advantages in therapeutic settings. However, no selective small molecule agonist of the TSH receptor exists, and no small molecule screen for TSHR agonists has ever been reported. In order to confirm specificity of the compounds to the TSHR, a confirmatory assay was conducted on a similar family member, the Follicle Stimulating Hormone (FSH) receptor, transfected into a HEK 293 cell line, using an orthogonal detection technology to measure cAMP stimulation: antibody-based Homogeneous Time Resolved Fluorescence (HTRF).
NCGC Assay Protocol Summary: Homogeneous Time Resolved Fluorescence (HTRF) cAMP Assay. HEK 293 cells stably transfected with a vector containing the FSH receptor and maintained under hygromycin selection were obtained from the laboratory of Dr. Marvin Gershengorn. Compounds were assayed using a HTRF cAMP detection kit (Cisbio) on the FSH receptor transfected cell line. Briefly, 750 cells were plated in 2.5 ul/well of complete media (DMEM containing 10 % FCS, and 100 uM RO 20-1724) in 1536 well solid bottom white plates and 23 nl/well compound in DMSO solution or controls was added. Following 30 minute incubation at room temperature, 2.5 ul/well of labeled d2 cAMP and 2.5 ul/well of anti-cAMP antibody (both diluted 1:20 in lysis buffer) were added to each well using a flying reagent dispenser (Aurora Discovery, San Diego) . Plates were measured using the Envision plate reader (PerkinElmer, Boston, MA) with excitation at 330 nm and emissions of 615 nm and 660 nm. Keywords: Follicle Stimulating hormone FSH, Thyroid-stimulating hormone TSH, TSHR, TSHR agonist, quantitative high throughput screening, qHTS, HTS, probe identification, CNG, cAMP, cyclic nucleotide gated ion channel PubChem

| SMILES | activation (cAMP increase) |
| --- | --- |
| NC(=O)c1nsc(C(=O)N(CC(=O)NCc2ccc3c(c2)OCO3)C2CCCC2)c1N | 2.69% |
| CC(NC(=O)COC(=O)c1ccco1)C12CC3CC(CC(C3)C1)C2 (stereo unspecified) | 2.3% |
| COc1ccc(C2Nc3cccc(O)c3C(=O)N2Cc2ccccc2)cc1COc1ccc(NC(C)=O)cc1 (stereo unspecified) | 2.5% |
| Cc1sc2ncn(/N=C/c3cn(-c4ccccc4)nc3-c3ccccc3)c(=O)c2c1C | 2.19% |
| O=C(COC(=O)C12CC3CC(CC(Cl)(C3)C1)C2)NCc1ccco1 | 3% |
| NC(=O)c1nsc(C(=O)N(CC(=O)NC2CCCC2)Cc2ccc3c(c2)OCO3)c1N | 2.28% |
| COc1ccc(C2Nc3ccccc3C(=O)N2Cc2ccco2)cc1COc1ccc([N+](=O)[O-])cc1 (stereo unspecified) | 1.48% |
| O=C(COC(=O)C12CC3CC(CC(C3)C1)C2)NCc1ccco1 | 1.72% |
| Cc1nn(-c2ccccc2)c(N2CCCC2)c1/C=N/n1cnc2scc(-c3ccccc3)c2c1=O | 1.54% |
| O=c1c2c(-c3ccccc3)csc2ncn1/N=C/c1cn(-c2ccccc2)nc1-c1cccs1 | 1.77% |
| COc1ccc(C(=O)N(Cc2ccco2)Cc2cccs2)cc1 | 1.97% |
| O=C1CC(c2ccccc2)CC2=C1C(c1ccco1)n1nc(C(F)(F)F)nc1N2 (stereo unspecified) | 2.73% |
| O=C1C2C3CCCC3=C3CCCC3C2C(=O)N1c1ccc(Cl)cc1 (stereo unspecified) | 1.86% |
| O=C(COC(=O)C12CC3CC(CC(O)(C3)C1)C2)NCc1ccco1 | 1.41% |
| COc1ccc(C(=O)N(Cc2ccco2)Cc2cccs2)c(OC)c1 | 2.98% |
| COc1ccc(C(=O)N(Cc2ccco2)Cc2cccs2)c(O)c1 | 2.03% |
| O=C(COC(=O)C12CC3CC(CC(Br)(C3)C1)C2)NCc1ccco1 | 2.19% |
| O=C1C2C3CCCC3=C3CCCC3C2C(=O)N1c1ccc(F)cc1 (stereo unspecified) | 1.1% |
| NC(=O)c1nsc(C(=O)N(CC(=O)NCc2ccc3c(c2)OCO3)C2CCCCC2)c1N | 1.39% |
| CCn1c(=O)c(C(=O)CN2CCCc3ccccc32)c(N)n(Cc2ccccc2)c1=O | 2.04% |
| COc1ccc(C2Nc3ccccc3C(=O)N2Cc2ccco2)cc1COc1ccc(NC(C)=O)cc1 (stereo unspecified) | 2.5% |
| O=C(COC(=O)C12CC3CC(CC(C3)C1)C2)NCC1CCCO1 (stereo unspecified) | 2.33% |
| COc1cc(OC)c(C(=O)N(Cc2ccco2)Cc2cccs2)cc1OC | 1.54% |
| O=C1C2C3CCCC3=C3CCCC3C2C(=O)N1c1cccc(Cl)c1 (stereo unspecified) | 1.12% |
| O=C1C2C3CCCC3=C3CCCC3C2C(=O)N1c1ccccc1Cl (stereo unspecified) | 1.16% |
| COc1ccc(C2Nc3ccccc3C(=O)N2Cc2ccco2)cc1COc1c(C)cccc1C (stereo unspecified) | 2.19% |
